Data on 24 compounds can be found in PubChem BioAssay.

Usually inhibition stands for the relative decrease from the control value, in per cent. Broadly, the AC50 is the concentration at which the activity in the assay is half-maximal.

Inconclusive results are not listed. For some of these results: Results with a measured potency or affinity are listed apart. Active and inactive are the calls of the source. Unless noted, how the calls were made is not given here.

The nature of experiment [1]: viability loss in pontine glioma line – cell-based, SU-DIPG-XVII, MIPE5.0, CellTiter-Glo, qHTS, dose response (AID 1347060; cut-off not given, nearly all actives have AC50 up to about 26 µM;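 on AC50: cells exposed to compound for 48 hours before viability readout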). Particulars: CellTiter-Glo ATP luminescence. (In general: ATP-based viability assays read luminescence as a measure of living cells.)
Experiment [2] is described as follows: blockers of polyQ-driven CASP3 activation – cell-based (AID 1583). The settings on record: polyglutamine-induced caspase-3 activation, cell assay; stronger effect = higher value;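 tested at 10 µM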.
A short description of experiment [3]: yeast 75Q aggregation reduction – 75Q-TubU reporter (AID 1593). The settings on record: Yeast 75Q polyglutamine aggregation reporter.
A short description of experiment [4]: restoration of touch response, mutant HTT neurons – whole organism, C. elegans mechanosensory neurons, N-terminal huntingtin (AID 1599). Particulars: C. elegans polyQ-huntingtin mechanosensory neurons, stronger effect = higher value.
A short description of experiment [5]: blockers of cytochrome c efflux from mitochondria – biochemical, purified mitochondria (AID 1603).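 Further: mouse liver mitochondria challenged with calcium chloride; signal normalized to the plate average as 100%.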 The settings on record: stronger effect = lower value.
Experiment [6] can be described thus: polyglutamine aggregate formation blockers (AID 1604). Particulars: polyglutamine-induced protein aggregation inhibition assay; stronger effect = higher value; tested at 2.5 µM.
The nature of experiment [7]: glutamate transport activators, MN-1 cells, MN-1 cell line (AID 1612).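 Further: tested at 1 µM final; 0% = mean of DMSO vehicle wells on each plate; positive means more glutamate uptake than control and negative means less.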 The settings on record: MN-1 motor neuron cells, stronger effect = higher value.
The nature of experiment [8]: 75Q-TubH aggregate inhibition, S. cerevisiae, yeast (AID 1616). Particulars: S. cerevisiae 75Q-TubH polyglutamine aggregation suppression; stronger effect = higher value.
A short description of experiment [9]: compounds altering circadian rhythm period length – cell-based, LOPAC library, luminescence reporter (AID 2774).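 Further: values are relative to mean of DMSO wells on each plate.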 Particulars: circadian reporter cells, at 7 µM, actives lie on both sides.
The test system of experiment [10] is Hepatitis C virus NS3 helicase. Description: blockers of NS3h binding to ssDNA – biochemical, fluorescence polarization, LOPAC1280 library, primary screen (AID 687035; in the data active means inhibition above about 37%). Particulars: Purified HCV NS3 helicase, Cy5-dT15 ssDNA binding fluorescence polarization; stronger effect = higher value; concentration not given here. (In general: In fluorescence polarisation assays a small probe gives low polarisation when free and higher when bound to something large.)

Experiment [11] can be described thus: compounds altering Cy5-DNA-NS3h complex signal – biochemical, LOPAC1280, artefact control for HCV NS3 helicase inhibitor project (AID 687037). The settings on record: Cy5-DNA-NS3h complex fluorescence interference counterscreen. A general note: The purpose of a counterscreen is to sort out artefacts and off-target activity.
Experiment [12] is described as follows: blockers of cellular phospholipid synthesis – cell-based, LOPAC library, screen 4, primary screen (AID 1347384). Particulars: animal cells, phospholipid biosynthesis inhibition screen; at 10 µM.
Experiment [13] can be described thus: compounds altering HSF1 focus formation in cells – imaging, Selleck Cancer Library (AID 1347162; in the data active means plate-normalised HSF1 focus index below about 0.46). The settings on record: human cells, HSF1 nuclear foci imaging, at 10 µM; SSMD: measured here: HSF1 foci SSMD mean; cell count: measured here: cell number; plate-normalised HSF1 focus index: stronger effect = lower value.
Experiment [14] is described as follows: viability loss in pontine glioma line – cell-based, SU-DIPG-XIII, MIPE4.0, CellTiter-Glo, qHTS, dose response (AID 1347061; cut-off not given, nearly all actives have AC50 up to about 37 µM;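 further: cells exposed to compound for 48 hours before readout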). Particulars: CellTiter-Glo ATP luminescence.
Experiment [15] can be described thus: GFP-Q80 aggregate reduction, neuronal-like cells, cell-based, NGF-treated PC12, GFPQ80 (AID 1614).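 Further: lower means fewer inclusions and 0 means no inclusions at all.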 Particulars: PC12 NGF-treated GFP-polyQ80 inclusion reduction.

In the case of `NC(N)=NC(N)=NCCc1ccccc1`, in experiment [1], the compound was called inactive.

For the compound `COc1cc2c(c(OC)c1OC)-c1ccc(OC)c(=O)cc1[C@@H](NC(C)=O)CC2`, the inhibition in experiment [2] is -76.8%; in experiment [10], -1% (inactive). Also, the score in experiment [3] came out at 1.26. Besides, the rescue above control in experiment [4] is -5.06. Besides, the cytochrome c release ratio in [5] was 0.87. This compound registered an inhibition of aggregation in experiment [6] of 97.2%. Besides, the glutamate uptake change in experiment [7] is -10.3%. In experiment [8], this compound yielded an aggregation suppression score of 1.64. For the same compound, in experiment [9], the period change is -0.41 h (inactive). For the same compound, in [11], the fluorescence ratio (interference) was 1 (inactive). Also, the AC50 in [1] is 0.0295 µM (active). The call in [12] was inactive.

Turning to `Cc1nc(Nc2ncc(C(=O)Nc3c(C)cccc3Cl)s2)cc(N2CCN(CCO)CC2)n1`, the AC50 in [1] is 16.6 µM (active). Also, in experiment [13], the SSMD was -0.87, the cell count amounted to 6550 and the plate-normalised HSF1 focus index is 0.957 (inactive).

With `Cn1c(=O)c2c(ncn2CC2OCCO2)n(C)c1=O`, in experiment [1], the call was inactive.

Take `COc1cc2ncnc(Nc3ccc(F)c(Cl)c3)c2cc1OCCCN1CCOCC1`: the half-maximal activity concentration (AC50) in [14] is 38.2 µM (active). Further, in experiment [13], the SSMD was -3.63, the cell count is 5320 and the plate-normalised HSF1 focus index is 0.813 (inactive).

Take `NCCCNCCSP(=O)(O)O`: the period change in experiment [9] is -0.025 h (inactive). Also, the inhibition in [10] was -3% (inactive). Also, the fluorescence ratio (interference) in experiment [11] is 1 (inactive). Moreover, the compound was called inactive in experiment [12].

`CN(N=O)C(=O)N[C@@H]1[C@@H](O)[C@H](O)[C@@H](CO)O[C@@H]1O`: in [2], the inhibition was -0.83%. Further, the score in [3] came out at 1.48. This compound came in with a rescue above control in experiment [4] of -12.1. The cytochrome c release ratio in experiment [5] came out at 1.09. In [6], this compound returned an inhibition of aggregation of 69%. The glutamate uptake change in [7] is -14.8%. For the same compound, the inclusion score in experiment [15] came out at 2. In experiment [8], the aggregation suppression score stood at 1.03. In addition, in [1], the outcome was inactive.

Regarding `Clc1ccc(Cn2c(CN3CCCC3)nc3ccccc32)cc1`, in experiment [9], the period change is 0.175 h (inactive). In addition, the inhibition in experiment [10] was 0% (inactive). The fluorescence ratio (interference) in [11] is 1 (inactive). In [12], the call was inactive.

Consider `C#CCN(C)CCCOc1ccc(Cl)cc1Cl`, for which the period change in [9] is 0.03 h (inactive). Also, in experiment [10], the inhibition is -6% (inactive). In addition, the fluorescence ratio (interference) in experiment [11] was 1 (inactive). In addition, in experiment [12], the result was inactive.

Take `Cc1cc(=O)oc2cc(O)ccc12`: the AC50 in experiment [14] is 0.418 µM (active).

Turning to `C[C@H]1[C@H](NC(=O)/C(=N/OC(C)(C)C(=O)O)c2csc(N)n2)C(=O)N1S(=O)(=O)O` (stereo in doubt), in experiment [14], the compound was called inactive.

On to `OC(CCN1CCCCC1)(c1ccccc1)C1CC2C=CC1C2` (stereo not given), for which the inhibition in experiment [10] is -3% (inactive). In addition, the fluorescence ratio (interference) in experiment [11] was 1 (inactive). Also, the outcome in experiment [14] and in experiment [12] was inactive.

With `COc1c(C)c2c(c(O)c1C/C=C(\C)CCC(=O)OCCN1CCOCC1)C(=O)OC2`, the AC50 in experiment [1] is 0.59 µM (active). Moreover, in [13], the SSMD was -0.00851, the cell count was 7610 and the plate-normalised HSF1 focus index is 0.999 (inactive).

Regarding `CC(=O)c1ccc2c(c1)N(CCCN(C)C)c1ccccc1S2`, the compound was classed as inactive in [12].

Turning to `CC(C)Cn1cnc2c(N)nc3ccccc3c21`, the outcome in experiment [1] was inactive.

As for `O=C(O)[C@H](O)[C@@H](O)[C@H](O[C@@H]1O[C@H](CO)[C@H](O)[C@H](O)[C@H]1O)[C@H](O)CO`, the compound was called inactive in experiment [1].

For `CN1CCN(c2c(F)cc3c(=O)c(C(=O)O)cn4c3c2OCN4C)CC1`, the call in [14] was inactive.

Turning to `O=C(CCCCCCC(=O)Nc1ccccc1)NO`, the AC50 in [1] is 1.86 µM (active). Besides, in experiment [13], the SSMD was -0.489, the cell count is 6970 and the plate-normalised HSF1 focus index was 0.984 (inactive).

Take `O=C(O)c1cc(=O)[nH]c(=O)[nH]1`: the call in [1] was inactive.

Regarding `CCCCCCCCCCCCCCCCCCCCCCO`, the call in experiment [14] was inactive.

On to `CC(=O)Oc1cc(C(C)C)c(OCCN(C)C)cc1C`, for which the period change in experiment [9] was -0.155 h (inactive). For the same compound, the inhibition in experiment [10] was -6% (inactive). The fluorescence ratio (interference) in experiment [11] is 1 (inactive). In addition, the result in experiment [12] was inactive.

For the compound `COc1ccc2[nH]c(S(=O)Cc3ncc(C)c(OC)c3C)nc2n1` (stereo not given), the compound was classed as inactive in experiment [1].

Consider `CNC1CCCN(c2c(F)cc3c(=O)c(C(=O)O)cn(C4CC4)c3c2OC)C1` (stereo not given), for which, in [1], the outcome was inactive.

As for `O=[N+]([O-])c1ccc(O)c2ncccc12`, the AC50 in [1] was 6.61 µM (active).
